# According to PubChem BioAssay AID2284334 (EPA ToxCast):
# Results filed as inconclusive are left out. Activity calls are given as the source filed them. Rule for the calls: active = hit-call score of the fitted dose curve at least 0.9, where 1 is the maximum; inconclusive = response in the unintended direction; inactive = score below 0.9.
# Molecular target: human Peroxisome Proliferator-activated Receptor alpha (PPARa), PPARA (gene 5465) (UniProt Q07869)
# Test: ATG_hPPARa_EcoTox2: Attagene TRANS-FACTORIAL EcoTox-2 HepG2 Assay for human Peroxisome Proliferator-activated Receptor alpha (PPARa)
# Description: ATG_EcoTox2 is a cell-based, multiplexed assay created by modifying the existing Attagene TRANS-FACTORIAL system to include a panel of nuclear receptors from some or all the following species: human (Homo sapiens), african clawed frog (Xenopus laevis), rainbow trout (Oncorhynchus mykiss), japanese medaka (Oryzias latipes), and zebrafish (Danio rerio). The ECOTOX2-FACTORIAL format uses HepG2, a human liver cell line, with measurements taken at 24 hours after chemical dosing in a 24-well plate. ATG_hPPARa_EcoTox2 is one of 29 assay components calculated in the ATG_EcoTox2 assay. It is designed to make measurements of mRNA induction, a form of inducible reporter, as detected with fluorescence intensity signals by Reverse transcription polymerase chain reaction (RT-PCR) and Capillary electrophoresis technology.The assay endpoint ATG_hPPARa_EcoTox2 was analyzed in the positive analysis fitting direction relative to DMSO as the negative control and baseline of activity. Using a type of inducible reporter, measures of mRNA for gain-of-signal activity can be used to understand the reporter gene at the transcription factor-level as they relate to the gene PPARa. Furthermore, this assay endpoint can be referred to as a primary readout, because this assay has produced multiple assay endpoints where this one serves a reporter gene function. […]
# human Peroxisome Proliferator-activated Receptor alpha (PPARa), PPARA (gene 5465), sequence (Q07869 whole entry, looked up): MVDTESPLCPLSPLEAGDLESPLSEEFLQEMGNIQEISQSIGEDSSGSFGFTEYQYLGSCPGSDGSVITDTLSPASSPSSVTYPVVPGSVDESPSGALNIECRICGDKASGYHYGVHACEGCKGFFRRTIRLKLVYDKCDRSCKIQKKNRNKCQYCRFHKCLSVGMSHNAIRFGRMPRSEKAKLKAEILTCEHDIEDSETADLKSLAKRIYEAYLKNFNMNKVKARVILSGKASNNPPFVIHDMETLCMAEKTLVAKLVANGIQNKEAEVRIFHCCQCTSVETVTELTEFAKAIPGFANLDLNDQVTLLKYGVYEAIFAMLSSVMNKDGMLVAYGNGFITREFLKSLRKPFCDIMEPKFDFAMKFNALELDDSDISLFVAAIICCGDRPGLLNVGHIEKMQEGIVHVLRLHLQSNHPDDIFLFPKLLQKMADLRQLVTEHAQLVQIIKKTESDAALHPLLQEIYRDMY
row,SMILES,AC50
1,O=C(O)C(F)(F)C(F)(F)C(F)(F)C(F)(F)C(F)(F)C(F)(F)C(F)(F)F,11.4 µM (active)
2,O=S(=O)(O)C(F)(F)C(F)(F)C(F)(F)C(F)(F)C(F)(F)C(F)(F)F,23 µM (active)
